In PubChem BioAssay AID540333 (Southern Research Specialized Biocontainment Screening …, 2011) one finds CPE inhibition data, which are given here for 93 compounds.

In all, about 10,000 compounds went through this assay and about 320 (3.2%) were called active. Cut-off read from the data, not from the text of the source: active = CPE inhibition mostly above about 9.1% (no sharp cut-off); inactive = mostly below about 7.2%. Only a selection was taken, and actives are over-represented in it overall.

A short description of the assay: Dengue virus cytopathic effect inhibitors, cell-based, CPE readout, HTS (AID 540333). To be noted: Dengue virus CPE inhibition in host cells, at 20 µM; hits give high values.
On to `CC(C)CC1Nc2ncnc(N3CCN(c4ccccn4)CC3)c2N(Cc2ccccc2)C1=O` (stereo not drawn), for which the CPE inhibition was 1.43% (inactive).
Regarding `COc1cc(C#Cc2c(C=O)n(C)c3ccccc23)cc(OC)c1`, the CPE inhibition was 8.36% (active).
In the case of `CON1C(=O)C(=O)N(OC)C2CCCCCC21` (stereo not drawn), the CPE inhibition was 0.76% (inactive).
As to `COc1ccccc1NC(=S)N1CCN(C/C=C/c2ccccc2)CC1`, the CPE inhibition was 0.46% (inactive).
The same measure for `COc1cc(CN(C2CCCCC2C)S(=O)(=O)c2ccc(S(=O)(=O)NC3CC3)cc2)cc(OC)c1OC` (stereo not drawn): 19.9% (active); for `COc1cc(C(=O)OCC(=O)Nc2ccc(SC(F)F)cc2)cc(OC)c1OC`: “inactive”.
With `CC(=O)c1ccc(NC(=O)CN2C(=O)/C(=C/C(C)=C/c3ccccc3)SC2=S)cc1`, the CPE inhibition was 0.22% (inactive).
The result for `O=C(NC(=S)N1CCN(c2ccc(F)cc2)CC1)C12CC3CC(CC(C3)C1)C2` reads 0.245% (inactive); that for `COc1ccc(N=C2SC(CC(=O)Nc3ccccc3OC)C(=O)N2Cc2ccco2)cc1` (stereo not drawn), 1.94% (inactive).
The result for `O=C1c2cccc3c(N4CCOCC4)c([N+](=O)[O-])cc(c23)C(=O)N1c1cccc2ccccc12` reads “inactive”; that for `COc1ccc(CN2C(=O)C(Cc3ccccc3)Nc3ncnc(N4CCCCC4)c32)cc1` (stereo not drawn), 2.1% (inactive).
The same measure for `O=C(NCCCN1CCOCC1)c1onc(CSc2ccccc2)c1C(=O)NCCCN1CCOCC1`: “inactive”.
In the case of `Cc1cccc(-c2nsc(SCC(=O)NCc3ccc4c(c3)OCO4)n2)c1`, the CPE inhibition was 0.255% (inactive).
The result for `O=C(OC(C(=O)Nc1cccc(C(F)(F)F)c1)c1ccccc1)C1CCCCC1` (stereo not drawn) reads 21.9% (active); that for `COc1cc(CNn2cn[nH]c2=S)cc(Cl)c1OCc1ccc(F)cc1`, “inactive”.
Consider `Cc1ccc(NC(=O)CNc2ccc(Cl)cc2F)cc1`, for which the CPE inhibition is 0.58% (inactive).
The same measure for `O=C(CNc1cc(S(=O)(=O)N2CCCC2)ccc1OCC(F)(F)F)Nc1cccc(C(F)(F)F)c1`: 15.3% (active); for `O=C(NC(=S)Nc1ccc(Cc2ccncc2)cc1)c1ccccc1`: 0.355% (inactive).
The result for `COc1cc(/C=C/C(=O)Nc2nnc(CC(C)C)s2)cc(OC)c1OC` reads 1.95% (inactive).
The result for `O=C(Nc1cc(S(=O)(=O)Nc2ccc(Cl)cc2)ccc1N1CCCCC1)c1ccc(F)cc1Cl` reads “inactive”; that for `O=C(O)c1cccc2c1C(=O)c1ccc(-c3ccc(F)cc3F)cc1S2(=O)=O`, 1.88% (inactive); that for `O=C(C[n+]1cccc(CNC(=O)c2ccc(OC(F)F)cc2)c1)Nc1cccc(C(F)(F)F)c1`, 0.165% (inactive).
In the case of `Cc1ccc(NC(=O)CC(C(=O)O)c2ccccc2)cc1` (stereo not drawn), the CPE inhibition result was “inactive”.
`CCSc1ccc([C@@H]2[C@@H]3C(=O)N(C)C(=O)[C@@H]3[C@]3(C(=O)OC)CCCCN23)cc1`: the CPE inhibition result was “inactive”.
The result for `Cc1ccc(-n2c(SCC(N)=O)nc(O)cc2=O)cc1` reads 1.35% (inactive).
On to `CCN(CC)c1ccc(/C=N/NC(=O)c2ccco2)cc1`, for which the CPE inhibition is 1.16% (inactive).
The same measure for `O=C(CCC(=O)N1CCN(S(=O)(=O)c2ccc(Cl)cc2)CC1)NCc1ccccc1`: 0.355% (inactive).
With `COc1ccc(CC(=O)Nc2cc3oc4ccccc4c3cc2OC)cc1`, the CPE inhibition was 0.095% (inactive).
The same measure for `O=C1CN(C(=O)COC(=O)/C=C/c2ccc(OC(F)F)cc2)c2ccccc2N1`: “inactive”.
As for `COc1ccccc1CNC(=O)C(NS(=O)(=O)c1ccc2c(c1)OCCO2)C(C)C` (stereo not drawn), the CPE inhibition result was “inactive”.
In the case of `Cc1ccc(C2=[N+]([O-])C(C)(C)N(O)C2(C)C)cc1`, the CPE inhibition result was “inactive”.
The same measure for `Cc1nn(-c2ccccc2)c(N2CCCC2)c1/C=N/NC(=S)Nc1ccccc1F`: 13.2% (active); for `COc1cc(/C=N/NS(=O)(=O)c2ccccc2)ccc1OS(=O)(=O)c1ccc(C)cc1`: 0.62% (inactive).
Turning to `CCC(=O)Nc1ccc(NC(=O)/C=C/c2ccc(Cl)cc2)cc1`, the CPE inhibition is 21.6% (active).
Take `CC(=O)c1cccc(NC(=O)C(OC(=O)c2cccs2)c2ccccc2)c1` (stereo not drawn): the CPE inhibition is 0.01% (inactive).
The result for `COc1ccc(NC(=O)CCCC2CCCCC2)cc1S(=O)(=O)N1CCCCC1` reads 0.425% (inactive).
The result for `Cc1cccc(CN2CCc3c(OCC(=O)NCc4ccco4)cccc3C2=O)c1` reads “inactive”.
The result for `Cc1ccc(C(=O)c2ccccc2C(=O)OCC(=O)NCCc2ccccc2)cc1` reads 1.41% (inactive); that for `c1cnc2cc(-c3ccsc3)ncc2c1`, 0.12% (inactive); that for `C[C@@]12C(=O)Nc3ccc(F)cc3C(=O)N1[C@H]1c3cc(Br)ccc3OC[C@@H]1[C@@H]2c1ccccc1`, 6.78% (inactive).
With `Cc1ccc(NC(=S)N2CCN(C)CC2)c(C)c1`, the CPE inhibition was 0.8% (inactive).
The same measure for `COc1ccc(Cc2nnc(NC(=O)CSc3ccc(C)cc3)s2)cc1`: 0.25% (inactive); for `CC(=O)c1c(C)[nH]c(C(=O)Nc2nc(-c3ccccc3)c(C)s2)c1C`: 0.6% (inactive); for `Cc1ccc2nc(-c3cccc(NS(C)(=O)=O)c3)cc(-c3ccccc3)c2c1`: 24.6% (active).
As for `O=C(NNS(=O)(=O)c1ccc(Cl)cc1)c1ccc(S(=O)(=O)N2CCCCC2)cc1`, the CPE inhibition result is “inactive”.
As for `CCCN(CC(=O)Nc1ccc(F)c(F)c1F)CC(=O)Nc1c(Cl)cccc1Cl`, the CPE inhibition was 1.15% (inactive).
The result for `CCn1cc([N+](=O)[O-])nc1C` reads 0.275% (inactive); that for `CCOc1cc(/C=N/NC(=O)CSc2nncn2C)ccc1OC(=O)c1ccc(Cl)cc1`, 1.75% (inactive).
The same measure for `CCc1ccc(OCC2c3cc(OC)c(OC)cc3CCN2C(=S)NCCOC)cc1` (stereo not drawn): 17.3% (active); for `CC(C)C(=O)NC(=S)Nc1nnn(C)n1`: “inactive”; for `O=C(O)CCC(=O)OCc1c(-c2ccccc2)ncc2ccccc12`: 1.18% (inactive).
For the compound `Cc1ccc(S(=O)(=O)NCCC(=O)Nc2ccc(C)c(Cl)c2)cc1C`, the CPE inhibition is 12.8% (active).
The result for `COc1ccccc1NC(=O)c1c(Nc2ccccc2C)sc(C(=O)Nc2cccc(Cl)c2)c1N` reads 0.08% (inactive); that for `COC(=O)NNC(=O)COc1ccc2ccccc2c1Br`, “inactive”.
As to `CCOC(=O)C1=C(Nc2ccccc2)CC(C)(O)C(C(=O)OCC)C1c1ccc(Cl)cc1` (stereo not drawn), the CPE inhibition was 26.4% (active).
`CC(=O)N1N=C(c2ccc(Br)cc2)CC1c1cn(C)c2ccccc12` (stereo not drawn): the CPE inhibition was 16% (active).
Turning to `CCOc1cc(/C=C/c2cc(C(=O)O)c3ccccc3n2)ccc1O`, the CPE inhibition was 0.055% (inactive).
The result for `COc1ccccc1-c1coc2cc(OCC(=O)OCc3ccccc3)ccc2c1=O` reads “inactive”.
Take `COc1ccc(NC(=O)C(c2cc3c(cc2[N+](=O)[O-])OCO3)N(C)c2ccccc2)cc1` (stereo not drawn): the CPE inhibition was 1.73% (inactive).
The result for `N#C/C(=C\c1cccn1-c1ccccc1)C(=O)NC1CCCCC1` reads 2.54% (inactive); that for `COc1ccc(/C=C2/C(=O)N(Cc3ccccc3)N=C2C)cc1`, “inactive”.
The result for `O=C(Cc1ccc(Cl)cc1)Nc1cccc(S(=O)(=O)Nc2ccccc2F)c1` reads 0.29% (inactive); that for `Oc1c(C=C2N=c3ccccc3=N2)sc(=S)n1-c1ccccc1`, 1.34% (inactive).
Consider `CC(C)C(=O)NC(=S)Nc1sc2c(c1C(N)=O)CCCC2`, for which the CPE inhibition result is “inactive”.
As for `Cc1ccccc1NC(=O)C(=O)NC(C)CCc1ccccc1` (stereo not drawn), the CPE inhibition entry was “inactive”.
The result for `Cc1ccc(-c2csc(N/N=C/c3ccco3)n2)c(C)c1` reads “inactive”.
As to `CC1CCc2c(C(=O)OCC(=O)Nc3cccc(S(=O)(=O)N4CCCCCC4)c3)csc2C1` (stereo not drawn), the CPE inhibition is 11.4% (active).
For `CCOC(=O)C1C(C(=O)OCC)C1(c1ccccc1)c1ccccc1` (stereo not drawn), the CPE inhibition was 0.545% (inactive).
The same measure for `O=C(NCc1nnc(SCc2ccc(F)cc2)n1-c1ccc(F)cc1)C12CC3CC(CC(C3)C1)C2`: 9.94% (active); for `COc1cccc(NC(=S)N2CCc3cc(OC)c(OC)cc3C2COc2ccc3c(C)cc(=O)oc3c2)c1` (stereo not drawn): 0.46% (inactive).
In the case of `COc1ccccc1-n1cc(-c2ccc(Cl)cc2)[nH]c1=O`, the CPE inhibition was 0.275% (inactive).
As to `Cc1ccc(C2CC(=O)C=C(NCC(C)C)C2)cc1` (stereo not drawn), the CPE inhibition result is “inactive”.
The same measure for `CC[C@@]12C(=O)N(c3cccc(Cl)c3)C(=O)N1[C@H](c1ccc(Br)cc1)[C@@H]1C(=O)N(C(C)(C)C)C(=O)[C@@H]12`: 23.6% (active).
The same measure for `COc1cccc(C2C(C#N)=C(N)Oc3cc(N)ccc32)c1OC` (stereo not drawn): “inactive”; for `COc1ccc(CC(=O)Oc2cc(C)[nH]c(=O)c2[N+](=O)[O-])cc1`: “inactive”.
The same measure for `CN(c1ccccc1)S(=O)(=O)c1ccc(Cl)c(C(=O)NCCc2c[nH]c3ccccc23)c1`: 2.39% (inactive); for `C=CCOC(=O)C1=C[C@@H](c2coc3ccccc3c2=O)C[C@@H](OCCCCO)O1`: “inactive”.
As to `COc1cccc(NCc2ccc([N+](=O)[O-])s2)c1`, the CPE inhibition entry is “inactive”.
As for `COc1ccc(C(=O)OC(C)C(=O)Nc2cc(C(F)(F)F)ccc2Cl)c(OC)c1OC` (stereo not drawn), the CPE inhibition was 2.02% (inactive).
Turning to `Fc1cccc2sc(Nc3nc4ccccc4s3)nc12`, the CPE inhibition was 0.65% (inactive).
The result for `Cc1c(NC2=C(Cl)C(=O)N(c3ccccc3Cl)C2=O)c(=O)n(-c2ccccc2)n1C` reads “inactive”.
The same measure for `Cc1c(Cl)cccc1NCC(=O)Nc1ccc(Cl)cc1F`: 4.37% (inactive); for `O=C(/C=C/c1ccco1)NC(=S)Nc1nc(-c2ccc(Cl)cc2)cs1`: 1.57% (inactive).
Regarding `O=C1N=C(N2CCCC2)CN1c1ccccc1`, the CPE inhibition is 0.23% (inactive).
On to `Cc1ccc([N+](=O)[O-])cc1S(=O)(=O)N(C(=O)c1ccncc1)c1ccc2oc3c(c2c1)CCCC3`, for which the CPE inhibition was 21.1% (active).
The result for `COC(=O)c1c(NC(=O)CN2C(=O)NC(CCc3ccccc3)C2=O)sc2c1CCCCC2` (stereo not drawn) reads 25.6% (active); that for `CC(C)COP(=O)(c1ccc(N(C)C)cc1)C(Nc1ccccc1)c1ccccc1` (stereo not drawn), 29.1% (active).
Turning to `O=C(NC(=S)NC(c1ccccc1)c1ccncc1)c1ccccc1` (stereo not drawn), the CPE inhibition was 18.9% (active).
As for `CN(Cc1ccccc1)c1nc(CN2CCOCC2)nc2scc(-c3ccccc3)c12`, the CPE inhibition is 1.83% (inactive).
With `COc1ccc(/C=C/c2nnc(NC(=O)CSc3ccc(Cl)cc3)s2)cc1`, the CPE inhibition is 12.2% (active).
Take `C[C@H](NC(=O)c1ncn(C)c1C(=O)N[C@@H](C)c1ccccc1)c1ccccc1`: the CPE inhibition is 0.505% (inactive).
On to `N=C1SC(c2ccccc2)C(=O)N1c1ncc(Cc2ccccc2)s1` (stereo not drawn), for which the CPE inhibition is 0.6% (inactive).
The same measure for `Cc1cc(C)c(-c2csc(NC(=O)c3n[nH]c(=O)c4ccccc34)n2)c(C)c1`: 2.35% (inactive).
